From PubChem BioAssay
HCV inh – HCV inhibition; hit rate 3.4% among 340,000; AID 651820; Huh7.5.1 HCVcc-Cre infection, luciferase reporter, 44 h; Potency, µM (titrated, usually from 41.8 µM), usual class: inhibitors
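Reporter virus HCVcc-Cre (~0.5 moi) infects cells exposed to compound; seeding density 1,000 cells/well with 4 h settling beforehand. Luminescence, 15 sec read, taken 44 h post-infection following a 15 min RT substrate incubation.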
CHX counter – affects cycloheximide protein synthesis inhibition readout, counter-screen; cell reporter, cycloheximide protein synthesis inhibition counterscreen; max response, %; hit rate 12% among 300,000; AID 2314; in the data active means max response mostly above about 13%, no sharp cut-off; inactive means mostly below about 14%; further: read at 38.3 µM for the half of the compounds with a filed dose
HCMV inh – inhibitors of human cytomegalovirus; AID 1259415; hit rate 4.5% among 410,000; activity change, negative = inhibition, % at 57.5 µM; HFF cells, HCMV-luciferase reporter, 72 h; active compounds read low; in the data active means activity change below about -60%; inconclusive means no clear call, values can overlap the other calls; inactive means above about -39%
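Two-dose cell screen: HFF monolayers treated with compounds and infected with luciferase-expressing HCMV at 1 PFU/cell, 72 h at 37C, then lysed for luciferase measurement.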
Pf growth 96h – inhibits malaria parasite growth, 96 h; hit rate 6.9% among 320,000; Potency, µM (highest dose often 28.7 µM), usual class: inhibitors; P. falciparum luciferase reporter growth, 96 h; AID 504834
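Plates of compound plus infected erythrocytes (2% hematocrit, 0.05% parasitemia final) incubate 96 hours, 37 C, 5% CO2. Detection reagent added; reduced luminescence from the parasites' luciferase reporter flags inhibition.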
Pf growth 48h – inhibits P. falciparum growth in the first generation, 48 h | P. falciparum luciferase growth in erythrocytes, 48 h | Potency, µM (top dose mostly 28.7 µM), hits mostly inhibitors | hit rate 5.9% among 310,000
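Firefly luciferase activity from engineered P. falciparum reports growth; inhibitors lower the luminescent signal. Cultures contained 2% hematocrit erythrocytes at 0.1% final parasitemia.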
Shiga inhibitor – Shiga toxin inhibition. Vero cells, Shiga toxin protein synthesis inhibition reporter. inhibition, % at 38.7 µM. hit rate 9.2% among 290,000. AID 2315; in the data active means inhibition mostly above about 28%, no sharp cut-off; inactive means mostly below about 43%
HCV inh confirm – HCV inhibition, cherry-pick confirmation; Potency, µM (top dose mostly 41.8 µM), actives largely listed as inhibitors; hit rate 78% among 640; shares compounds with HCV inh; AID 720575; HCVcc-Cre infectious virus cell assay, luciferase, inhibition; further: nearly all actives have a fitted effect of over 80% in size
HCV host tox – host cell cytotoxicity counter-screen for HCV inhibitors; hit rate 22% among 640; Potency, µM (titrated, usually from 41.8 µM), usual class: inhibitors; AID 720576; shares compounds with HCV inh; HCV host cell line cytotoxicity counterscreen;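 further: 44 h compound exposure; nearly all actives have a fitted effect of over 55% in size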
Each line names hits and unclear results; the compound was inactive in the other large screens (follow-up assays come after a bar, where shown). Only some compounds are listed: those with a hit (about 21% of all), similar ones and a draw of the others. Unless noted, the call rests on the fitted dose curve; in most records, active means well fitted curve in the direction sought with a large enough effect; inconclusive means small, poorly fitted or top-dose-only effect, or another doubt; inactive means no such curve, though single readings can be large; an effect the other way counts as inactive or inconclusive.

O=C(O)c1ccccc1NC(=O)c1cc(-c2ccccc2)nc2ccccc12	HCMV inh inconclusive
COc1cccc(-c2nnc(NC(=O)c3cccs3)s2)c1	none
O=[N+]([O-])c1nn(-c2ccc3c(c2)OCCO3)n(O)c1=NC1CCN(Cc2ccccc2)CC1	HCV inh inconclusive, Pf growth 96h inconclusive
Cc1csc(=O)n1CCC(=O)OCC(=O)N(CC(C)C)c1c(N)n(Cc2ccccc2)c(=O)[nH]c1=O	Pf growth 96h inconclusive
COc1nn(-c2ccccc2)c(=O)c(Cl)c1Cl	HCV inh 4µM, HCMV inh -102, Pf growth 96h inconclusive | HCV inh confirm 8.9µM | HCV host tox 7.9µM
CCSc1ccc(C(=O)Nc2ccc(Br)cn2)cc1[N+](=O)[O-]	HCV inh inconclusive
Cc1cccc(CN2CCCC(C(=O)c3cccc(OC(C)C)c3)C2)n1 (stereo not given)	HCV inh inconclusive, HCMV inh inconclusive, Pf growth 48h inconclusive
CCOc1ccc2nc(SCC(=O)NCc3ccc4c(c3)OCO4)[nH]c2c1	HCV inh 4µM | HCV inh confirm inconclusive | HCV host tox inactive
CCCN(CCC)CCCNC(=O)C1c2cc(OC)c(OC)cc2C(=O)N(C)C1c1cccs1 (stereo not given)	none (no result: Pf growth 48h)
Cc1[nH]n(-c2nc(-c3ccc(Cl)cc3)cs2)c(=O)c1N=Nc1ccc(O)cc1	HCV inh 1.8µM, Pf growth 96h 6.6µM, Pf growth 48h inconclusive | HCV inh confirm 14µM | HCV host tox inactive
Cc1ccc(-c2csc(Cc3nc(-c4cc5ccccc5oc4=O)cs3)n2)cc1	HCV inh 5µM, HCMV inh -80 | HCV inh confirm 5µM | HCV host tox 6.3µM
O=C(Cc1ccc(Cl)cc1Cl)Nc1ccncc1Cl	HCV inh 7.9µM, HCMV inh -90 | HCV inh confirm 7µM | HCV host tox 10µM
CCOC(=O)C1CCN(CC(=O)Nc2c(C(=O)OC)[nH]c3ccccc23)CC1	none (no result: HCV inh, Pf growth 48h)
COC(=O)CCC(=O)N1CCCC(N2CCN(c3ccc(OC)cc3)CC2)C1 (stereo not given)	Pf growth 96h inconclusive
CC(=O)Oc1ccc2c3c(c(=O)oc2c1C)CCCC3	none
COc1ccccc1NC(=O)c1ccc(NC(=O)c2cc3c(s2)CCC3)cc1	HCV inh 8.9µM, Pf growth 96h inconclusive, Pf growth 48h inconclusive | HCV inh confirm 8.9µM | HCV host tox inactive
O=C1CCCN1c1cccc(Br)c1	none
COc1ccc(NC(=O)c2cc(-c3cc(C)cc(C)c3O)n[nH]2)cc1Cl	HCV inh 8.9µM, Pf growth 96h inconclusive, Pf growth 48h 9.3µM | HCV inh confirm 14µM | HCV host tox inconclusive
COc1ccc(-c2ccc(SCC(=O)NCc3ccc4c(c3)OCO4)nn2)cc1OC	HCV inh 2.8µM | HCV inh confirm inactive | HCV host tox inactive
COc1ccc(-c2c(C#Cc3ccsc3)c3cc(-c4ccc(OC)c(F)c4)ccc3n2C)cc1	Pf growth 96h inconclusive (no result: CHX counter, Shiga inhibitor)
COc1ccc(Nc2ccc3c(c2)=NC2(CCCCC2)[N+]=3[O-])cc1	HCV inh 5µM, CHX counter 26, HCMV inh -98, Pf growth 96h inconclusive, Pf growth 48h 12µM, Shiga inhibitor 59 | HCV inh confirm 18µM | HCV host tox 16µM
CC1(C)CC(=O)c2c(O)cc(OCC(=O)Nc3ccc(CCO)cc3)cc2O1	HCV inh 5µM, CHX counter 16, Pf growth 96h inconclusive | HCV inh confirm 14µM | HCV host tox inactive
CSc1scc2c1-c1nc(SCC(=O)C(C)(C)C)ncc1CC2	HCV inh 8.9µM, HCMV inh inconclusive, Pf growth 96h 9.3µM, Pf growth 48h 9.3µM | HCV inh confirm 25µM | HCV host tox inactive
CCC1Oc2ccc(C)cc2N(CC(=O)N(Cc2ccc(C)o2)C2CC(C)(C)NC(C)(C)C2)C1=O (stereo not given)	HCV inh inconclusive, Pf growth 96h inconclusive, Pf growth 48h inconclusive
Cc1ccc(OCc2cc(=O)n3c4c(sc3n2)CCCC4)c(C)c1	none (no result: HCV inh, CHX counter, Pf growth 96h, Pf growth 48h, Shiga inhibitor)
Cc1cc(Cl)ccc1OCC(=O)Nc1ccccc1CO	HCV inh 3.2µM, CHX counter 25, Pf growth 48h 13µM, Shiga inhibitor 50 | HCV inh confirm 7.9µM | HCV host tox inactive
CC(=O)c1cccc(NS(=O)(=O)c2cc3c(cc2C)n(C)c(=O)c(=O)n3C)c1	none (no result: HCV inh, CHX counter, Pf growth 96h, Pf growth 48h, Shiga inhibitor)
CCOC(=O)c1c(CN2CCN(CCO)CC2)n(C)c2cc(Br)c(OC)cc12	HCV inh 2.8µM, Pf growth 48h 10µM | HCV inh confirm 10µM | HCV host tox inactive
Cc1ccccc1N1CCN(C2=NC(=O)/C(=C/c3cn[nH]c3-c3ccccc3)S2)CC1	Pf growth 96h inconclusive
Cc1ccc(S(=O)(=O)NCc2ccncc2)c(C)c1C	HCV inh 0.79µM, HCMV inh -83, Pf growth 96h 12µM | HCV inh confirm 0.79µM | HCV host tox inactive
Cc1cc(=O)oc2c3c(cc(OCC(=O)Nc4ccc(CCO)cc4)c12)OC(C)(C)CC3	HCV inh 0.71µM, Pf growth 96h inconclusive, Pf growth 48h inconclusive | HCV inh confirm 22µM | HCV host tox inactive
CCOc1cc(CNCCc2ccc(S(N)(=O)=O)cc2)cc(Cl)c1OCc1ccccc1	HCV inh 1.6µM, HCMV inh -61, Pf growth 96h 13µM, Pf growth 48h 13µM | HCV inh confirm 4.4µM | HCV host tox 13µM
CSCCC(=O)N1CC[C@@H](N2CCN(c3ccccc3F)CC2)[C@H](O)C1	Pf growth 48h inconclusive (no result: Shiga inhibitor)
Cc1c(C(=O)NCC(c2ccc(Cl)cc2)N2CCOCC2)oc2ccccc12 (stereo not given)	none (no result: HCV inh, CHX counter, Pf growth 96h, Pf growth 48h, Shiga inhibitor)
CCOC(=O)Cc1nn(Cc2nc(-c3ccc(C)cc3)cs2)c(=O)c2ccccc12	HCV inh inconclusive, Pf growth 96h inconclusive
CNCCOc1ccc(Cl)c(Cl)c1	HCV inh inconclusive | HCV inh confirm inactive | HCV host tox inactive
CSC1=NC2(C[C@H]2c2ccccc2)C(=O)N1C (stereo not given in full)	none (no result: CHX counter, Pf growth 96h, Pf growth 48h, Shiga inhibitor)
CCOC(=O)c1c(C)n(C)c2cc(Br)c(OC)cc12	HCV inh 7.9µM | HCV inh confirm 14µM | HCV host tox inactive
COc1ccc(-c2cc3nc(C)c(CCC(=O)N4CCN(c5cccc(Cl)c5)CC4)c(C)n3n2)c(OC)c1	none (no result: HCV inh, CHX counter, Pf growth 96h, Pf growth 48h, Shiga inhibitor)
ON=C1c2cc(OCCN3CCCCC3)ccc2-c2ccc(OCCN3CCCCC3)cc21	HCV inh 3.2µM, Pf growth 96h 1.5µM, Pf growth 48h 1.7µM (no result: HCMV inh) | HCV inh confirm inconclusive | HCV host tox inactive
CCCCn1c(=O)c(C(=O)N/N=C/c2ccc(F)cc2)c(O)c2ccccc21	none (no result: HCV inh, HCMV inh)
COc1cccc(Cc2nc3ccccc3nc2SCC(=O)N2CCCc3ccccc32)c1	none (no result: HCV inh, CHX counter, Pf growth 96h, Pf growth 48h, Shiga inhibitor)
COC(=O)C1=C(C)NC2=C(C(=O)CCC2)C1c1cccs1 (stereo not given)	none (no result: Pf growth 96h)
Nc1nc(Cl)cc(N2CCC(c3cc(-c4ccc(Cl)cc4)n[nH]3)CC2)n1	HCV inh 4µM, HCMV inh -104, Pf growth 96h inconclusive, Pf growth 48h inconclusive | HCV inh confirm 11µM | HCV host tox inconclusive
